From PubChem BioAssay AID431 (Sanford-Burnham Center for Chemical Genomics, 2006)
Hit rate of the full screen: of about 63,000 compounds, about 1,100 (1.7%) were called active. This excerpt belongs to a sample that is enriched for actives. Results with a measured potency or affinity are listed apart. Values without a mark were called inactive.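 The calls were made as follows: active = compounds whose percent cytotoxicity in the single-dose primary screen, scaled between solvent and toxic-drug controls, exceeds 50; inactive = the rest.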

experiment: viability loss of HPDE-C7K cells – cell-based, fluorescence, HTS, primary screen (AID 431); conditions: HPDE-C7K KRASV12 cells, Alamar Blue viability, 48 h; at 10 µM; active compounds read high;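 also: 0% = DMSO solvent wells and 100% = doxorubicin-treated wells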

Row | SMILES | cytotoxicity
1 | Cc1ccnc(SCC(=O)Nc2oc(-c3ccccc3)c(-c3ccccc3)c2C#N)n1 | 29.2%
2 | CCOC(=O)c1[nH]c(C)c(C(=O)OCC)c1C | -10%
3 | OC(CN1CCN(c2ccccn2)CC1)Cn1c2ccccc2c2ccccc21 (configuration not stated) | 53.3% (active)
4 | Cc1c(NC(=O)Nc2ccc(Cl)c(Cl)c2)c(=O)n(-c2ccccc2)n1C | 70.7% (active)
5 | c1coc(CNc2nc(N3CCCCC3)nc3ccccc23)c1 | 38.2%
6 | CCCCCC(=O)O[C@]1(C(C)=O)CC[C@H]2[C@@H]3CCC4=CC(=O)CC[C@]4(C)[C@H]3CC[C@@]21C | 118% (active)
7 | O=C(COc1ccc(Cl)cc1)NCc1nnc(SCC(=O)Nc2ccccc2)o1 | -7.7%
8 | Cc1ccc(-n2ncc3c(N4CCCC4)ncnc32)c(C)c1 | 1.2%
9 | CC(=O)c1cccc(NC(=O)CC2SC(N3CCCCC3)=NC2=O)c1 (configuration not stated) | -7.4%
10 | Cc1ccc2c(c1)c(C)c(C)n2CC(O)Cn1nc(C)cc1C (configuration not stated) | -6.3%
11 | COc1nc(-c2ccccc2)cc(C(F)(F)F)n1 | -0.7%
12 | CCCCOC(=O)c1ccc(NC(=O)c2ccoc2C)cc1 | 5%
13 | Cn1c(=O)c2c(nc(CN3CCN(C(=O)c4ccco4)CC3)n2CCc2ccccc2)n(C)c1=O | -4.3%
14 | COCCOC(=O)c1[nH]c2c(c1C)C(=O)CC(c1ccco1)C2 (configuration not stated) | 65.5% (active)
15 | Cn1cc(C(=O)NC2CCCCCCC2)c(=O)c2cc(S(=O)(=O)N3CCCC3)ccc21 | -3.8%
16 | Oc1ccc2oc3c(c2c1/C=N/n1cnnc1)CCCC3 | -21.1%
17 | CN(C)c1cccc(C(=O)Nc2cccc(F)c2)c1 | 2.1%
18 | Cc1ccc2c(COC(=O)c3cnc(C)cn3)cc(=O)oc2c1 | 4.8%
19 | COc1ccc(C(CC(=O)O)NS(=O)(=O)c2ccc(C)cc2)cc1OC (configuration not stated) | -5.1%
20 | COc1ccc(CNC(=O)C(C#N)c2nc3ccccc3nc2N2CCCC2)cc1 (configuration not stated) | -9.7%
21 | CCOC(=O)c1sc(NC(=O)CSc2nnnn2-c2ccccc2)nc1C | 9.6%
22 | COc1ccc(C(NC(C)=O)c2ccc3cccnc3c2O)c(OC)c1 (configuration not stated) | -6.2%
23 | COc1cccc(CCC(=O)O)c1OC | -7%

Row | SMILES | cytotoxicity
24 | Nc1c(C(=O)NCCN2CCOCC2)c2nc3ccccc3nc2n1CCc1ccccc1F | 7.5%
25 | COC(=O)C1=C(C)NC(=O)C1(NC(=O)CN1CCCC1=O)C(F)(F)F (configuration not stated) | 13.1%
26 | CCOC(=O)CC(=O)Nc1nc2ccccc2s1 | -6.8%
27 | O=C(CSc1nc2sc3c(c2c(=O)n1-c1ccccc1)CCCC3)NCc1ccco1 | 71.9% (active)
28 | COc1cc(C(=O)Nc2nc3ccccc3[nH]2)cc(OC)c1OC | -19.5%
29 | CCC(C)(C)NC(=O)C(c1ccccc1F)N(Cc1ccco1)C(=O)Cn1nnc2ccccc21 (configuration not stated) | -4.3%
30 | COCCOC(=O)C1=C(C)NC2=C(C(=O)CCC2)C1c1ccc(N(C)C)cc1 (configuration not stated) | 3%
31 | COCc1[nH]nc2c1C(c1ccc(F)cc1F)C(C#N)=C(N)O2 (configuration not stated) | -13.5%
32 | CCCCOc1cc(C)nc(NCc2ccccc2)n1 | -11.6%
33 | COc1ccc(OC)c(NC(=O)CNC(=O)Cn2cnc3ccccc3c2=O)c1 | 2.3%
34 | CCCCN(C)S(=O)(=O)c1ccc(C(=O)Nc2nnc(-c3cccs3)o2)cc1 | 32.1%
35 | CCn1c(SCC(=O)c2ccccc2)nnc1-c1cc2cc(Br)ccc2o1 | 8%
36 | CCc1cn([C@H]2C[C@H](O)[C@@H](CO)O2)c(=O)[nH]c1=O | -1.3%
37 | CCN1CCN(CC(=O)n2c3c(c4ccccc42)CC(C)CC3)CC1 (configuration not stated) | 16.2%
38 | CC1(C)CC(=O)c2cc(C(=O)N3CCN(CCO)CC3)c(=O)n(-c3ccc(Cl)cc3)c2C1 | -8.4%
39 | Cc1cc(Nc2ccccc2)n(-c2nc3ccccc3[nH]2)n1 | 1.5%
40 | Cc1cc(=O)n2[nH]c(C)c(-c3ccccc3)c2n1 | -7%
41 | CCn1cc(C(=O)NCc2ccccn2)c(=O)c2cc(F)c(N3CCN(C)CC3)cc21 | 2.1%
42 | COc1ccccc1C(=O)Oc1cc(N)n(S(=O)(=O)c2ccc(C)cc2)n1 | -5.5%
43 | O=C(Nc1ccc(-c2noc(CCc3ccccc3)n2)cc1)c1cccnc1 | 47%
44 | CCc1ccc(-c2nc(CN3CCC(C(=O)NCCN(CC)c4ccccc4)CC3)c(C)o2)cc1 | 39.2%
45 | O=c1[nH]c(=O)n([C@H]2C[C@H](O)[C@@H](CO)O2)cc1F | 55.6% (active)
46 | O=C(CN1C(=O)c2ccccc2S1(=O)=O)NC1CCCCCC1 | 1.2%

Row | SMILES | cytotoxicity
47 | CCOC(=O)C1=C(N2CCCCC2)c2cc3c(n2C1=O)CCCC3 | 3.2%
48 | Cc1cc(C)c(C#N)c(SCC(=O)CC(=O)OC(C)C)n1 | 29.7%
49 | Cc1ccc2cccc(OC(=O)c3ccc4c(c3)OCCO4)c2n1 | 54.5% (active)
50 | C=CCNc1oc(Cc2cccc3ccccc23)nc1C#N | -8.6%
51 | COc1cc(C2Nc3cccc4cccc(c34)N2)cc(OC)c1OC(C)=O | 83.6% (active)
52 | CC(=O)OCC1OC(n2ccc(=O)[nH]c2=O)C(O)C1O (configuration not stated) | 0.8%
53 | CCNS(=O)(=O)c1ccc(OCCNS(C)(=O)=O)cc1 | -2.5%
54 | Cc1ccc2c(c1)N(C(C)C(=O)NCCc1ccccc1)C(=O)CO2 (configuration not stated) | -4.9%
55 | CCOc1ccc(-c2[nH]ncc2Oc2cccc(OC)c2)c(O)c1 | 58.3% (active)
56 | Cc1nc2c(-c3ccccc3)c(C)nn2c(C)c1CCC(=O)N1CCOCC1 | -17%
57 | Cc1cc(C(=O)NCCN2CCN(c3cccc(Cl)c3)CC2)n(-c2ccccc2)n1 | 60.3% (active)
58 | COc1ccc(-c2cc(C(F)F)n3ncc(C(=O)N4CCN(C(=O)c5ccco5)CC4)c3n2)cc1 | 5.6%
59 | CC1CCc2nn(CC(=O)NCCN3CCOCC3)cc2C1 (configuration not stated) | -3.4%
60 | Cc1ccccc1C(=O)N1CCN(c2ccc(NC(=O)c3ccco3)cc2Cl)CC1 | 14.5%
61 | C/C(Cl)=C\CNC(C)c1ccccc1 (configuration not stated) | -6.7%
62 | Cn1c(=O)n(C)c2cc(NC(=O)CSc3nnc(-c4ccccc4O)n3-c3ccccc3)ccc21 | 12.8%
63 | COc1cc(C2c3c(n[nH]c3C)C(=O)N2c2ccc(C)cc2)ccc1O (configuration not stated) | 58% (active)
64 | CCSc1nnc(NC(=O)CSc2nnc(Cc3cccn3C)n2-c2ccc(F)cc2)s1 | 49.5%
65 | COc1ccc2c(c1)sc1nc(-c3ccccc3)cn12 | 53.3% (active)
66 | Cc1sc2nc(SCC(=O)c3cccs3)n(Cc3ccco3)c(=O)c2c1C | 31.6%
67 | Cc1cc(C)nc(SCc2nnc(SCc3ccccc3Cl)o2)n1 | -16.5%
68 | CN(C)c1oc(-c2ccc(OCc3ccccc3)cc2)nc1C#N | -8.5%
69 | COC(=O)C1=C(N)OC2=C(C(=O)CC(C)(C)C2)C1c1ccoc1 (configuration not stated) | -4%

Row | SMILES | cytotoxicity
70 | Cc1cc(C)cc(-n2nnc(C(=O)NCc3ccc(Cl)cc3)c2N)c1 | 5.6%
71 | CCCC(=O)c1cc(F)c(N2CCN(C(=O)OCC)CC2)cc1C | -0.7%
72 | CCOC(=O)N1CCC(NC(=O)C2=C(C)C(=O)OC23CCC(C)CC3)CC1 (configuration not stated) | -10.3%
73 | COC(=O)c1ccc(CN2C(=O)NC3(CCCCC3C)C2=O)o1 (configuration not stated) | 3.4%
74 | COCCOC(=O)c1[nH]c2c(c1C)C(=O)CC(c1ccc(F)cc1)C2 (configuration not stated) | 5.3%
75 | COc1cccc(-c2nc(NC(C)C)c3ccccc3n2)c1O | 42.1%
76 | O=S(=O)(NCc1cccs1)c1cccc2cccnc12 | 6.5%
77 | COc1ccc(OC)c(Nc2nc(N)nc(-c3cc4ccccc4o3)n2)c1 | 1.5%
78 | c1coc(-c2nn3c(-c4ccco4)nnc3s2)c1 | -16.1%
79 | O=C(Nc1ccc2nc[nH]c2c1)c1ccco1 | 16.9%
80 | CC1Cc2ccccc2N1S(=O)(=O)c1ccc2c(c1)n(C)c(=O)c(=O)n2C (configuration not stated) | 2.9%
81 | O=c1c2c3c(sc2ncn1/N=C/c1ccco1)CCCC3 | 1.1%
82 | COc1ccc(N(Cc2cc3ccccc3[nH]c2=O)C(=O)C2CCCO2)cc1 (configuration not stated) | 14.6%
83 | O=C(Nc1ccc(N2CCN(C(=O)c3ccco3)CC2)c(Cl)c1)c1cccs1 | -1%
84 | O=C(O)C1C2C=CC3(CN(Cc4ccncc4)C(=O)C13)O2 (configuration not stated) | -2.7%
85 | COc1c(Br)cc(Br)cc1/C=N/n1c(C)nnc1C | 11.1%
86 | CCc1cc2c(N3CCN(c4ccccc4)CC3)ncnc2s1 | 91.1% (active)
87 | Cc1csc(SCc2c(C(=O)O)oc3ccccc23)n1 | -0.8%
88 | CCOC(=O)N1CCN(C2=CC(=O)OC23CCCCC3)CC1 | 3.3%
89 | COc1ccccc1NC(=O)Cc1noc(CSc2cc(C)c3ccccc3n2)n1 | -4.4%
90 | CNc1sc(C(=O)c2cccs2)c(N)c1-c1nc2ccccc2s1 | 33.2%
91 | CN1CCCN(C(c2ccccc2)c2ccc(Cl)cc2)CC1 (configuration not stated) | 51% (active)
92 | COc1ccc(-c2nsc3c(N4CCCC4)ncnc23)cc1 | 11.5%
